The source made the active and inactive calls. Unless noted, no rule for the calls is given here.
Key:
[1] = anti-His antibody binders, primary screen, artefact control for SMM control protein annotation, biochemical, small-molecule microarray, 635 nm fluorescence (AID 1128); details: anti-His Alexa647 antibody binding, higher = more signal;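 also: score merges feature fluorescence with signal-to-noise for each printed compound spot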
[2] = test system: Human papillomavirus type 1a E7 protein (residues 1-88); assay: HPV1a E7 small-molecule binders, primary screen, biochemical, small-molecule microarray, residues 1-88, 635 nm (AID 1129); details: small-molecule microarray binding, fluorescence 635 nm; higher = more signal
[3] = biological target: Focal adhesion kinase 1 (Homo sapiens) (UniProt Q05397); assay: small-molecule microarray binders of FAK, primary screen, biochemical, 635/667 nm fluorescence, BSA, DTT (AID 1130); details: PTK2 binding, 635 nm fluorescence, higher = more signal;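 also: composite of spot emission at 667 nm and signal to noise over triplicate slides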
[4] = test system: Fibrinogen (Alexa647-labelled); assay: fibrinogen binders on compound microarrays, profiling panel, artefact control for SMM control-protein annotation, biochemical, small-molecule microarray, 635/667 nm fluorescence (AID 1131); details: fibrinogen-A647 binding fluorescence, higher = more signal;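 also: z-score merges 667 nm fluorescence with per-spot signal-to-noise over triplicate slides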
[5] = biological target: Follistatin (Homo sapiens) (UniProt P19883); assay: follistatin binders on small-molecule microarrays, primary screen, biochemical, small-molecule microarray, 635/667 nm fluorescence (AID 1132); details: FST binding, 635 nm fluorescence, higher = more signal
[6] = biological target: Fibroblast growth factor 2 (Homo sapiens) (UniProt P09038); assay: FGF2 binders on small-molecule microarrays, primary screen, biochemical, small-molecule microarray, 635/667 nm fluorescence (AID 1133); details: small-molecule microarray binding, FGF2, fluorescence 635/667; higher = more signal
[7] = mitochondrial membrane potential change in A549 cells, profiling panel, cell-based, JC-1 fluorescence, basal, 24 h, 100 nL (AID 1138); details: higher = more signal;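 also: A549 lung adenocarcinoma cells under basal conditions with no added stimulus; test concentration not given here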
Lefty1 = Lefty1 binders on small-molecule microarrays, primary screen, biochemical, small-molecule microarray, 635/667 nm fluorescence (AID 1139); details: small-molecule microarray binding, fluorescence 635/667; higher = more signal
[8] = test system: wheat germ agglutinin (Triticum aestivum), Alexa647-labelled; assay: wheat germ agglutinin binders on compound microarrays, profiling panel, artefact control for SMM control-protein annotation, biochemical, small-molecule microarray, 635/667 nm fluorescence (AID 1140); details: WGA-A647 binding, 635 nm fluorescence, higher = more signal;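 also: score merges 667 nm feature emission with signal to noise over triplicate slides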
[9] = biological target: Luciferin 4-monooxygenase (Photinus pyralis) (UniProt P08659); assay: firefly luciferase enzyme inhibitors, primary screen, biochemical, luminescence, purified enzyme, 2006 set (AID 1141); details: SteadyGlo luminescence, 30 min, higher = more signal, called active from +8 up or from −8 down;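 also: cell-free assay with purified firefly luciferase at 100 ng per well in PBS; test concentration not given here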
[10] = test system: Wnt5a (protein binding on small-molecule microarray); assay: Wnt5a binders on small-molecule microarray, primary screen, biophysical, 635/667 nm fluorescence (AID 1142); details: 635 nm fluorescence, higher = more signal;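 also: fluorescence read at 667 nm with signal to noise per printed feature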
[11] = cell viability in Huh7 cells, primary screen, cytotoxicity control for HCV replication inhibitor project, CellTiter-Glo luminescence, basal, 48 h (AID 1143); details: Huh7 HCV replicon, higher = more signal, called active from +8 up or from −8 down;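 also: Huh7 hepatoma cells carrying a hepatitis C replication reporter with no stimulus; test concentration not given here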
[12] = P. aeruginosa biofilm formation inhibitors, primary screen, PAO1 strain, BacTiter-Glo luminescence, LB-PBS (AID 1144); details: 12 h, higher = more signal
[13] = CREB reporter modulators without forskolin, primary screen, cell-based, PC12, CRE-LacZ reporter, unstimulated (AID 1145); details: no forskolin, luminescence, 4.5 h, higher = more signal, called active from +8 up or from −8 down
[14] = CREB reporter modulators under forskolin, primary screen, cell-based, PC12, CRE-LacZ reporter, forskolin-stimulated (AID 1146); details: luminescence, 4.5 h, higher = more signal, called active from +8 up or from −8 down;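 also: PC12 cells with 6xCRE LacZ reporter stimulated by forskolin 10 µM; beta-galactosidase reporter signal reflecting CREB driven transcription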
[15] = biological target: Streptavidin (Streptomyces avidinii) (UniProt P22629); assay: streptavidin binders on small-molecule microarray, primary screen, artefact control for SMM compound annotation, biophysical, 635/667 nm fluorescence (AID 1147); details: streptavidin binding, higher = more signal;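 also: signal reflects streptavidin binding to arrayed compounds as a control protein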
[16] = small-molecule binders of probe aInhba, primary screen, biochemical, small-molecule microarray, 635/667 nm fluorescence (AID 1148); details: higher = more signal;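 also: score merges 667nm spot fluorescence with signal-to-noise for antibody binding to printed compounds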
Torsin-1A (Homo sapiens) [17] = biological target: Torsin-1A (Homo sapiens) (UniProt O14656); assay: torsin A binders from cell lysate, primary screen, small-molecule microarray, wild-type, 635/667 nm (AID 1149); details: COS7 hTOR1A-WT lysate, 635 nm fluorescence, higher = more signal
Torsin-1A (Homo sapiens) [18] = biological target: Torsin-1A (Homo sapiens) (UniProt O14656); assay: small-molecule binders of mutant TOR1A in lysate, primary screen, cell lysate, small-molecule microarray, COS7 lysate, 635/667 nm fluorescence (AID 1150); details: COS7 hTOR1A mutant lysate, 635 nm fluorescence, higher = more signal;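 also: score pools 667 nm emission and signal to noise measuring lysate protein binding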
[19] = test system: Sonic hedgehog protein (Shh); assay: small-molecule binders of Shh protein, primary screen, biochemical, small-molecule microarray, 635/667 nm fluorescence (AID 1151); details: small-molecule microarray binding, 635 nm fluorescence; higher = more signal;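 also: Shh protein binding to compounds spotted on small-molecule microarray slides; score combines spot fluorescence intensity with signal-to-noise across triplicate slides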

Sequence of Fibroblast growth factor 2 (Homo sapiens) (P09038 whole entry, looked up): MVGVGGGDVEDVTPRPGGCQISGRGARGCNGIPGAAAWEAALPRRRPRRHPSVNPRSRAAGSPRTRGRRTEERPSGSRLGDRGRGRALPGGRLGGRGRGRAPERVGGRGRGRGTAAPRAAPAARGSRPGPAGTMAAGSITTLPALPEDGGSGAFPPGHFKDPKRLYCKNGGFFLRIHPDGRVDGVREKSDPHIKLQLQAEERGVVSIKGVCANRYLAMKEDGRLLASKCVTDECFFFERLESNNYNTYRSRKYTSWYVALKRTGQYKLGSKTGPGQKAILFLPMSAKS
Sequence of Luciferin 4-monooxygenase (Photinus pyralis) (P08659 whole entry, looked up): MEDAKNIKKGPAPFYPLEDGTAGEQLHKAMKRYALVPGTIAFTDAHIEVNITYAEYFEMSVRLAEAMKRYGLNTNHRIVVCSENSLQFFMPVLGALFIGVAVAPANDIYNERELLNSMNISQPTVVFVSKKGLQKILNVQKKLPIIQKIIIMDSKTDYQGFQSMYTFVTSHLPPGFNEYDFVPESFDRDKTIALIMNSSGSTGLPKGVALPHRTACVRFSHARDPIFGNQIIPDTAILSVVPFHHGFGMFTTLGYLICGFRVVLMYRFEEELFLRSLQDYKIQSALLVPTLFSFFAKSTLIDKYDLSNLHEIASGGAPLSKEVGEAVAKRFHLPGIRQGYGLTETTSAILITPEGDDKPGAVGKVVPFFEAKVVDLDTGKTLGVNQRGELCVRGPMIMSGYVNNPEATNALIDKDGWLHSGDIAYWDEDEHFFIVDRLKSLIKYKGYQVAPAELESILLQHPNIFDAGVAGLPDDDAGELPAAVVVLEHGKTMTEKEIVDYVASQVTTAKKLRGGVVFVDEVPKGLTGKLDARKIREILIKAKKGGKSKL
Sequence of Follistatin (Homo sapiens) (P19883 whole entry, looked up): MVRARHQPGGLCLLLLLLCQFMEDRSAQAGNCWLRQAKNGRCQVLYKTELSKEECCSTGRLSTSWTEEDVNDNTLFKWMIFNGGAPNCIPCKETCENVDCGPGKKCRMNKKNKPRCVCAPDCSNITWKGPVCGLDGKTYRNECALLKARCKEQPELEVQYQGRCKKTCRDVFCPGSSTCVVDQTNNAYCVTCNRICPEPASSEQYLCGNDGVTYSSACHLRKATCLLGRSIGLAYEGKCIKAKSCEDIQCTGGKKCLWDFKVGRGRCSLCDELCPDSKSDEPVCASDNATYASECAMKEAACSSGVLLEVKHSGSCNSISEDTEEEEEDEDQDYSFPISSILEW
Sequence of Torsin-1A (Homo sapiens) (O14656 whole entry, looked up): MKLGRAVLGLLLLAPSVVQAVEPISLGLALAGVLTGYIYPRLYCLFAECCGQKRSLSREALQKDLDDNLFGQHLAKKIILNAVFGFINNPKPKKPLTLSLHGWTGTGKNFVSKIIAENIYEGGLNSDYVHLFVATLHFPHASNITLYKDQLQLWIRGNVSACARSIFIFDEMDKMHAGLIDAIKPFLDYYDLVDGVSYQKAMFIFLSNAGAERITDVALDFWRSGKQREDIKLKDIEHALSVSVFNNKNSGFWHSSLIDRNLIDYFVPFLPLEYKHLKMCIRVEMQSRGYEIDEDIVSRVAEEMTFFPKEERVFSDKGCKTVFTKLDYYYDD
Sequence of Focal adhesion kinase 1 (Homo sapiens) (Q05397 whole entry, looked up): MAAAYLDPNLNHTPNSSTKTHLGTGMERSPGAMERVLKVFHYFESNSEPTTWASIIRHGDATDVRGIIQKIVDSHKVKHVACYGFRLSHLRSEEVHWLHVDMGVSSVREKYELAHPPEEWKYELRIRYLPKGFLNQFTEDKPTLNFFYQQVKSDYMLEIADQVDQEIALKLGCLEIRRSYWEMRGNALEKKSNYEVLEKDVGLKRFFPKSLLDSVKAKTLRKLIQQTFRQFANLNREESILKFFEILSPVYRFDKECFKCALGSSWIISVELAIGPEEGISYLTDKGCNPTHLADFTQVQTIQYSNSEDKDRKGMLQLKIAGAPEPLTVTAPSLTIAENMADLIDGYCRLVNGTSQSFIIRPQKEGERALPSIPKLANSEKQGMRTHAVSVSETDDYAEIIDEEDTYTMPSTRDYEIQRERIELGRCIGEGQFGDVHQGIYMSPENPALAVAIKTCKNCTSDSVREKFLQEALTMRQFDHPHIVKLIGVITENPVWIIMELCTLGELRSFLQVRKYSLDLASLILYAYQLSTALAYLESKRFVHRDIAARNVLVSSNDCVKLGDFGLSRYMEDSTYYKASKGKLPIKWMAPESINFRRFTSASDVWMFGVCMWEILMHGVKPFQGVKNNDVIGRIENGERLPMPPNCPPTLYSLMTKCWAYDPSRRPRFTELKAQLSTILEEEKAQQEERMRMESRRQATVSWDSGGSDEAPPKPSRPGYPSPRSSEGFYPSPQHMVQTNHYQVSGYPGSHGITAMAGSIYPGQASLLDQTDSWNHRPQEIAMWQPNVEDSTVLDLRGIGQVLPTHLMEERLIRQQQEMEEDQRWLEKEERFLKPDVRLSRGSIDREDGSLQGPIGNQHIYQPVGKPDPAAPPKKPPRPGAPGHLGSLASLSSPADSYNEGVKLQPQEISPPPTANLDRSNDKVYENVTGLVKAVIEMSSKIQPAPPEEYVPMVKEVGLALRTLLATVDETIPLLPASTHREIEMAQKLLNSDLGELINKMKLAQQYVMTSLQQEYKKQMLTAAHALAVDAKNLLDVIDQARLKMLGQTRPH
Sequence of Streptavidin (Streptomyces avidinii) (P22629 whole entry, looked up): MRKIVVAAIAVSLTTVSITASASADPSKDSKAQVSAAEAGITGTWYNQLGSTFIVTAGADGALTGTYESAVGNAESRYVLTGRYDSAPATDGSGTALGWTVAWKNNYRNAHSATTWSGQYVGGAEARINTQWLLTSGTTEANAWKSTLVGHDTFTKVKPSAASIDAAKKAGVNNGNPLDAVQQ

SMILES	composite z-score [1]	composite z-score [2]	composite z-score [3]	composite z-score [4]	composite z-score [5]	composite z-score [6]	z-score [7]	composite z-score (Lefty1)	composite z-score [8]	z-score [9]	composite z-score [10]	z-score [11]	z-score [12]	z-score [13]	z-score [14]	composite z-score [15]	composite z-score [16]	composite z-score (Torsin-1A (Homo sapiens) [17])	composite z-score (Torsin-1A (Homo sapiens) [18])	composite z-score [19]
[N-]=[N+]=NCc1ccccc1[C@@H]1OC(c2ccc(OCCCO)cc2)=N[C@]1(Cc1ccccc1N=[N+]=[N-])C(N)=O	1.81	1.26	0.73	1.01	1.28	0.853	0.737	-0.173	1.31	-3.4 (inactive)	0.138	-1.91 (inactive)	-0.089 (inactive)	-0.128 (inactive)	0.15 (inactive)	2.16	0.32	0.571	0.373	-0.349
COCCCNC(=O)[C@@]1(Sc2ccc(C)cc2)CC(=O)N(Cc2ccccc2)[C@@H]1c1ccc(CO)cc1	0.068	-0.277	-0.166	-1.56	-0.489	-0.236	-0.0602	-1.03	-0.4	0.542 (inactive)	-0.114	0.101 (inactive)	-0.578 (inactive)	-0.438 (inactive)	0.579 (inactive)	-0.82	-0.0193	0.366	-0.607	-0.168
COc1c(C)cc(-c2cc3c(c(-c4ccccc4)n2)[Si](C(C)C)(C(C)C)O[C@H]3c2ccccc2)cc1C	0.235	-0.26	-0.0638	-0.243	0.145	-0.212	0.125	0.377	0.124	0.407 (inactive)	-0.0797	0.393 (inactive)	-0.0188 (inactive)	-0.244 (inactive)	-0.0226 (inactive)	-0.0096	-0.119	-0.381	-0.22	0.618
C=C(CCCC)/C(=C/C[C@H](OC(C)=O)c1ccc(CO)o1)c1cc(C(=O)OC)ccc1OC	0.683	0.596	0.0945	0.579	1.29	0.708	-0.925	1.42	0.789	-1.45 (inactive)	0.244	-3.43 (inactive)	-0.193 (inactive)	0.709 (inactive)	0.0467 (inactive)	0.772	0.0622	0.206	-0.0953	1.53
C=C(C(=O)CC[C@@H](OC(=O)c1cccnc1)c1ccc(OCCO)cc1)C(C)C	0.222	0.314	-0.17	-0.0579	1.43	1.16	-0.358	1.21	0.752	-3.48 (inactive)	0.725	-8.32 (active)	0.118 (inactive)	20 (active)	0.12 (inactive)	-0.136	-0.128	0.0998	0.97	1.58

From PubChem BioAssay
